# Laboratory results taken from ChEMBL document CHEMBL4513216, “Probing the Open Global Health Chemical Diversity Library for Multistage-Active Starting Points for Next-Generation Antimalarials” (ACS Infect Dis, 2020).
# Out of some 68,000 compounds screened, about 2,700 (4%) showed an effect of 50% or more. This excerpt belongs to a sample that is enriched for strong results.
# Test system: Plasmodium berghei
# Experiment: Screen against P. berghei liver stage (PbLuc), transformed with Luciferase, at 2uM
# Format: functional, HepG2
# Settings: tested at 2 uM
row,SMILES,INHIBITION [%]
1,CN1CC2(CCCN(Cc3nnc(-c4ccco4)o3)CC2)OC1=O (stereo unspecified),16.82
2,CN(C)C(=O)CN1CCCCC1c1nc(N)ncc1-c1ccccc1 (stereo unspecified),-19.81
3,CNC(=O)COC(=O)c1cccc(-n2ccc(C(F)(F)F)n2)c1,10.31
4,CC(C)N(CCNC(=O)N1CCCC(N(C)C)C1)C1CC1 (stereo unspecified),73.01
5,CC(CNC(=O)c1c[nH]nn1)Oc1cccc(Br)c1 (stereo unspecified),-10.85
6,Cc1ncc(-c2ccnc(SCCN(C)C)n2)c(-c2ccco2)n1,8.77
7,CCn1ncc2c1CCCC2NCc1cc(C)ccc1OC (stereo unspecified),-14.16
8,COc1ccc(Cn2cc(C(=O)N(C)Cc3ccn[nH]3)nn2)cc1,20.71
9,COc1ccc(C(C(=O)O)N2CCC(O)(c3cccnc3)CC2)cc1F (stereo unspecified),-38.97
10,Cc1ccc2cc(CN(C)Cc3ccncn3)c(=O)[nH]c2c1,-20.98
11,CCN(CC)S(=O)(=O)NCC(O)c1c(Cl)cccc1Cl (stereo unspecified),51
12,Cc1cccc(Cn2cc(C)c(N)n2)c1,62.99
13,CCN(CC)c1ncc(CNCC2CCCn3ccnc32)s1 (stereo unspecified),-6.64
14,CCC(O)CN1CCN(C(=O)c2cccn2Cc2ccncc2)CC1 (stereo unspecified),-21.72
15,O=C1CC(c2ccccc2)C2(CCN(Cc3ccncc3)CC2)N1 (stereo unspecified),54.07
16,COc1ccccc1S(=O)(=O)N1CCN(C)[C@@H]2CS(=O)(=O)C[C@@H]21,40.88
17,CC(C)c1noc(CCCC(=O)N2CCN(Cc3cccnc3)CC2)n1,26.06
18,O=C(Cn1cccc2cc(-c3ccc(F)cc3)nc1-2)N1CCC(O)CC1,92.28
19,Cc1ccc(F)c(C(=O)N2C[C@@H](C(=O)O)[C@H](c3ccccc3)C2)c1Cl,16.49
20,CCc1ncnc2c1CCN(Cc1nccs1)CC2,-6.83
21,COc1ncccc1C(=O)N1CCn2c(COCC3CC3)cnc2C1C (stereo unspecified),30.38
22,CC(C)Cc1cc(NC(=O)c2ccncc2)n(C)n1,25.46

row,SMILES,INHIBITION [%]
1,O=c1[nH]c(N2CCCCC2)nc2c1CCN(Cc1cccnc1)C2,43.23
2,O=C(NCC1CCS(=O)(=O)C1)c1ccc(NC(=O)c2ccco2)cc1 (stereo unspecified),-19.02
3,Cc1c(NC(=O)NC2CCOCC2)cccc1C(=O)N1CCCC1,48.39
4,c1cc(C2CCCN2CC2CC2)n[nH]1 (stereo unspecified),13.02
5,CC(C)COCCC(=O)Nc1c(-c2ccc(F)cc2)ncn1C,60.43
6,COC[C@@]12CCO[C@@H]1CCN(C(=O)Cc1ccccc1F)C2,-26.85
7,Cn1nc(Cn2cccn2)c2c1CN(Cc1ccoc1)C2,15.34
8,CC(NC(=O)N(C)Cc1cnn(C)c1)c1nncn1C (stereo unspecified),18.63
9,CC(C)C1CN(Cc2c[nH]cn2)CCCN1CC1CC1 (stereo unspecified),-28.5
10,Nc1cc(O)nc(CCNC(=O)CC[C@@H]2CCCN3CCCC[C@H]23)n1,26.81
11,Cc1noc(C)c1-c1cccc(C2CCCNC2)n1 (stereo unspecified),29.48
12,Cc1cccc(Nc2cccc(C3CCCN(Cc4ncc[nH]4)C3)n2)n1 (stereo unspecified),7.02
13,CCc1cnc(C)nc1NCCN1CCCCCC1,7.08
14,CC(C)NC(=O)c1nnn(-c2cccc(C(F)(F)F)c2)c1C1CC1,-66.52
15,CCc1n[nH]c(C2CN(C(=O)c3ccc4c(c3)COC4)CCO2)n1 (stereo unspecified),-0.99
16,O=C(C1=CCCC1)N1CC[C@]2(C[C@H](OCc3cccnc3)CO2)C1,-8.81
17,COCCCC(=O)Nc1[nH]nc(-c2ccncc2)c1C,1.03
18,CCC(CO)N(C/C(C)=C/c1ccco1)Cc1ccsc1 (stereo unspecified),5.85
19,NC(=O)C(NC1CCN(Cc2ccc(F)cc2)CC1)c1ccccc1 (stereo unspecified),-15.03
20,CCOCCOC(C)C(=O)NCc1cn2cc(Br)ccc2n1 (stereo unspecified),-4.1
21,CN1CCN(c2ncc3c(=O)n(Cc4ccco4)ccc3n2)CC1,59.01
22,CCc1nc2c(NCC3COc4c(cccc4OC)C3)ncnc2o1 (stereo unspecified),1.39

row,SMILES,INHIBITION [%]
1,Cc1ccoc1C1=NNC(=CN2CCOC(Cn3cccn3)C2)O1 (stereo unspecified),60.64
2,COc1ncccc1CNCc1c(C)nn(C)c1N(C)C,11.2
3,CC(=O)N1N=C(c2ccccc2)OC1C(=O)NCCc1ccc(O)cc1 (stereo unspecified),26.64
4,COc1cccc(CN2CCCC2c2c(C)nn(C)c2C)c1 (stereo unspecified),61.53
5,CC(C)CNC(=O)c1cn(C(C)C)cc2c(=O)[nH]nc1-2,55.52
6,CC(=O)N1CCCC(C(=O)NCCc2ccc(F)c(Br)c2)C1 (stereo unspecified),63.17
7,CCCN1CCN(Cc2cn(CCC(N)=O)c3ccccc23)CC1,38.62
8,CSCCCN1C(=O)CC[C@H]2CN(Cc3ncc[nH]3)CC[C@H]21,27.5
9,O=C(Nc1cccc(CNCc2cccnc2)c1)C1CCCC1,14.53
10,COc1cccc(Cl)c1C(C(=O)O)N1CCC(O)(c2cccnc2)CC1 (stereo unspecified),-4.09
11,CN(Cc1ccco1)[C@@H]1CN(Cc2ccc(F)cc2)[C@@H]2CCCO[C@H]12,-12.36
12,CCc1noc(CS(=O)(=O)Cc2ccccc2C)n1,30.59
13,COc1cccc(CN2CCCC(c3cc(C(N)=O)[nH]n3)C2)c1 (stereo unspecified),54.99
14,CCOC(=O)CCCNC(=O)CN1CCN(c2ncccn2)CC1,6.56
15,COc1cccc(N2CCN(C(=O)C(C)Oc3ccccc3)CC2=O)c1 (stereo unspecified),24.28
16,Cc1cncc(C(=O)N2C[C@@H](C(=O)O)[C@H](C(C)C)C2)c1,44.23
17,CC(C)(C)OC(=O)N1CCCN(c2nnc(C3CC3)s2)CC1,34.69
18,c1ccc(Sc2ccc3c(c2)OCO3)c(CNC2=NCCN2)c1,33.59
19,C[C@H]1CN2C[C@H](O)CC2CN1Cc1ccc2nccnc2c1 (stereo partly specified),-36.08
20,Cc1cnn(CC2CCCN2Cc2cc(C)no2)c1 (stereo unspecified),-4.43
21,Cc1cc(C(=O)N2CCc3nc(C4CCCCN4)ncc3C2)cs1 (stereo unspecified),12.8
22,O=C(NCc1cccc(F)c1F)c1cc(CN2CCCC(O)C2)on1 (stereo unspecified),-81.33
